High-throughput results as filed in PubChem BioAssay.
PNC inhibitor – blocks assembly of the perinucleolar compartment; PC3M PTB-GFP, PNC prevalence imaging, 16 h; stronger effect = lower value; activity change (PNC), negative = inhibition, % at 10 µM; 140,000 tested, 3.1% active;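 active means readout at or below -70, meaning at least 70% loss of cells showing the perinucleolar compartment, a nuclear body marking cancer cells; inconclusive means readout between -30 and a set limit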;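 further: plate controls were DMSO wells for no effect and camptothecin positive control wells for full effect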
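Read-out is percentage of cells bearing a perinucleolar compartment, from automated 20x imaging of fixed, Hoechst-stained PC3M PTB-GFP cells. Cells were seeded 4 h, then exposed 16 h to compound (23 nl of library stock) in duplicate plates.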
HPGD inh – HPGD (human) dehydrogenase inhibition; P15428; purified HPGD, NADH fluorescence kinetic, PGE2 substrate; Potency, µM, without a hit: at the highest dose activity change, negative = inhibition, hits mostly inhibitors; 150,000 tested, 4.3% active; AID 894; active means well fitted inhibition curve with a large enough effect, not every such curve was filed as active; inconclusive means small, poorly fitted or top-dose-only effect, or another doubt; inactive means no such curve, though single readings can be large or run the other way; further: potency means the concentration at half of the fitted maximal effect
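20 nM HPGD preincubated 15 min at room temperature with compound in 50 mM Tris-HCl pH 8, 0.01% Tween 20. Started with 1 mM NAD+ and 30 uM prostaglandin E2; NADH fluorescence (360/450 nm) read 5 times over 30-s intervals, last minus first.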
IMPase cell inh – cell-permeable inhibitors of inositol monophosphatase (IMPase); P97697; CHO-M1 cells, IP1 accumulation, HTRF TR-FRET ratio; inhibition (IP1 accumulation), % at 46.1 µM; 120,000 tested, under 10 active; active means well fitted curve in the direction sought with a large enough effect in the signal ratio, not every such curve was filed as active; inconclusive means small, poorly fitted or top-dose-only effect, or a change in a side signal; inactive means no such curve, though single readings can be large or run the other way; the % refers to the signal ratio;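 further: cells stimulated with carbachol in lithium chloride buffer; plate controls were DMSO basal wells for no effect and reference inhibitor wells for full effect; higher means more IMPase inhibition seen as more IP1 and lower FRET ratio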
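CHO-M1 cells (CHO stably expressing M1 receptor), compound up to 46 uM final, stimulated with carbachol (50 uM as added) in buffer with 50mM LiCl, pH 7.4, 30 min at 37C. Cytosolic IP1 read by TR-FRET; AC50 from Hill fits.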
ALDH1A1 inh – ALDH1A1 (human) enzyme inhibition. AID 1030. P00352. Potency, µM (titrated, usually from 75.3 µM), without a hit: at the highest dose activity, negative = inhibition, usual class: inhibitors. 220,000 tested, 7.3% active. Purified ALDH1A1, NADH fluorescence, propionaldehyde substrate; active means well fitted inhibition curve with a large enough effect, not every such curve was filed as active; inconclusive means small, poorly fitted or top-dose-only effect, or another doubt; inactive means no such curve, though single readings can be large or run the other way;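 further: potency means the concentration at half of the fitted maximal effect; plate controls were no enzyme wells and a reference inhibitor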
IMPase Li cell – IMPase inhibition in cells with lithium potentiation; Potency, µM (highest dose often 59.4 µM), for the others: at the highest dose activity, negative = IMPase inhibition, actives largely listed as inhibitors; 210,000 tested, 0.35% active; CHO-M1 cells, IP1 TR-FRET (IP-One), carbachol + lithium;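 further: IP1 builds up when IMPase is blocked and the TR-FRET signal falls; potency means the concentration at half of the fitted maximal effect; plate controls were basal vehicle for no effect and high inhibitor control for full effect; nearly all actives have a fitted effect of over 50% in size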
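Lithium-sensitised IP1 accumulation assay; M1-expressing CHO cells treated 30 min at 37C with compound. Competitive antibody detection by time-resolved FRET followed a 10 min room-temperature lysis step.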
12-hLO inh – 12-hLO (ALOX12) enzyme inhibition; P18054; purified 12-hLO, xylenol orange hydroperoxide absorbance; Potency, µM (doses to about 57.1 µM), for the others: at the top dose activity change, negative = inhibition, actives largely listed as inhibitors; 150,000 tested, 0.12% active; AID 1452; further: potency means the concentration at half of the fitted maximal effect; nearly all actives have a fitted effect of over 55% in size
Target sequence (P18054 whole entry, looked up): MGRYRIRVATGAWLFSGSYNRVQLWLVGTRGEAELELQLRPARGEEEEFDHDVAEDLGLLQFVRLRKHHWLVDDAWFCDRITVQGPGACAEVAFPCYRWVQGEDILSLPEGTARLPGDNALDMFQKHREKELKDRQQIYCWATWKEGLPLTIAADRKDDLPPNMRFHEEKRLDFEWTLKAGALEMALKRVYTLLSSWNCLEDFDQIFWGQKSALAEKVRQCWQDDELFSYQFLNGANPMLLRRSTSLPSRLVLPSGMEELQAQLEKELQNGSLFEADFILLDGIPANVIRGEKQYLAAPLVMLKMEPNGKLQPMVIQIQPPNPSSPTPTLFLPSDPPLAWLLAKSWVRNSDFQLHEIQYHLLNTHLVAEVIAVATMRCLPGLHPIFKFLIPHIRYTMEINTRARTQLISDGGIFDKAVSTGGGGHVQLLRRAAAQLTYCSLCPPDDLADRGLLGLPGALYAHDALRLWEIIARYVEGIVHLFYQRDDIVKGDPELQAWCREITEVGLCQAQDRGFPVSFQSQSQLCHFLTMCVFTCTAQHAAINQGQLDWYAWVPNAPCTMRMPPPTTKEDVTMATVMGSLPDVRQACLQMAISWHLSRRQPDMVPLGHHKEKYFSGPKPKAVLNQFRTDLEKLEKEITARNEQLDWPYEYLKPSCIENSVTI
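Purified human 12hLO (150 nM final) was preincubated with compounds for 15 min at room temperature in 25 mM Hepes pH 7.0, 0.01% Triton X-100, then reacted with 40 uM arachidonic acid for 30 min. Hydroperoxide was detected with ferrous iron/xylenol orange.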
Active calls of the source: *; ? = inconclusive; nt = no result shown; ! = repeats disagree; [ ] = another dose, or the depositor's remark. Hits are enriched below; roughly 11% of the tested compounds scored in any of these assays. Unless noted, the call rests on the fitted dose curve; in most records, active means well fitted curve in the direction sought with a large enough effect; inconclusive means small, poorly fitted or top-dose-only effect, or another doubt; inactive means no such curve, though single readings can be large; an effect the other way counts as inactive or inconclusive. Unless noted, on the % scale 0 is the no-effect control and ±100 the full control effect.

SMILES	PNC inhibitor	HPGD inh	IMPase cell inh	ALDH1A1 inh	IMPase Li cell	12-hLO inh
CCCC1=NN2C(=N)/C(=C\c3ccc(SCc4ccco4)o3)C(=O)N=C2S1	-27	22µM*	-5	22µM*	14%[38.3 µM]	-21%
CS(=O)(=O)Nc1nnc(SCC(=O)N(c2ccccc2)c2ccccc2)s1	-28	-17%	-4	32µM*	-3%	0%
Cc1cc(C)c(C#N)c(OCC(=O)c2ccccc2)n1	?	22µM*	5	6.3µM*	21%[38.3 µM]	-9%
COc1cc(NC(=O)C2CCCO2)c(OC)cc1Cl (stereo not given)	?	-3%	-4	1%	-1%	0%
CSc1nnc(Cn2c(=O)sc3ccccc32)n1-c1ccccc1	-106*	-11%	-3	0%	4%[38.3 µM]	0%
Oc1ccc(/C(Cc2ccc3ccccc3n2)=N\Nc2ccccc2)c(O)c1	nt	nt	nt	?	2%	nt
O=C(CSc1nnnn1C1CCCCC1)N1CCCC1	-30	nt	7	?	nt	0%
Cc1ccc(N2C(=O)c3ccc(C(=O)N4CCOCC4)cc3C2=O)cc1C	-10	-5%	?	?	0%	5%
O=c1c2c3c(sc2n(CCN2CCCCC2)c(=O)n1Cc1ccco1)CCCCC3	-2	-16%	11	5.6µM*	40%[38.3 µM]	-1%
COc1ccc(Oc2ncc3nc(-c4cccs4)c(=O)n(Cc4cccc(OC)c4)c3n2)cc1	nt	-16%	nt	?	3%	-2%
O=C(O)C[C@@H](C(=O)O)C1c2ccccc2-c2ccccc21	nt	-9%	nt	9%[13.5 µM]	2%	7%[11.4 µM]
COC(=O)[C@@H](NC(=O)O[C@@H]1C(=O)c2cc(OC)ccc2O[C@H]1c1cccc(OC)c1)C(C)C	nt	-9%	nt	-13%	15%	nt
O=C(COc1ncnc2sccc12)Nc1ccc2c(c1)OCCO2	-112*	-8%	1	-5%	-30%[38.3 µM]	1%
NC(=O)c1c(NC(=O)CN2CCCC2)sc2c1CCCC2	-20	?	-16	18µM*	12%[38.3 µM]	2%
COC(=O)CCC(=O)N1CCCC(CNS(=O)(=O)c2ccc(OC)cc2)C1 (stereo not given)	nt	nt	nt	8.9µM*	3%	nt
CCCCCC1=C2CNC(C)(C(=O)OC)C=C2C(C)C1=O (stereo not given)	nt	-7%	nt	-8%	-6%	2%
Cc1ccc(C(=O)/C=C/c2ccc(-c3ccc(C)cc3)o2)cc1	-24	7.1µM*	nt	0.71µM*	6%	-25%
Cc1cc(C(=O)CN2C(=O)CCC2=O)c(C)n1Cc1ccccc1	-1	-10%	12	7.1µM*	-9%[38.3 µM]	1%
CCOc1ccc(C2C(C(=O)Nc3ccccc3C)=C(C)Nc3nnnn32)cc1 (stereo not given)	nt	nt	-7	nt	nt	nt
CC1=C(C#N)C(c2ccoc2)C(C(=O)OCc2ccccc2)=C(N)S1 (stereo not given)	-24	-18%	-11	28µM*	3%	-22%
COC(=O)C(C(C)=O)C(NC(=O)OC(C)(C)C)c1ccccc1 (stereo not given)	nt	-3%	nt	1%	4%	nt
Cc1ccc(C(C)(C)C)cc1	nt	-8%	nt	12%	17%	-6%
O=C(CSc1ncnc2[nH]ncc12)Nc1cccc(Oc2ccccc2)c1	nt	nt	nt	20µM*	8%	nt
NC(C(=O)NC1C(=O)N2C(C(=O)O)=C(Cl)CSC12)c1ccccc1 (stereo not given)	nt	?	nt	16µM*	17%	-4%
C=CCN1C(=O)C(Cc2ccc(SC(F)F)cc2)SC1=Nc1ccc(C(=O)O)cc1 (stereo not given)	nt	nt	nt	10µM*	16%	nt
SMILES	PNC inhibitor	HPGD inh	IMPase cell inh	ALDH1A1 inh	IMPase Li cell	12-hLO inh
CCCN1C(=O)c2ccc(C(=O)NCc3ccco3)cc2C1=O	61	-9%	-4	6.3µM*	21%[38.3 µM]	-4%
COc1ccccc1NC(=O)NC1(C(=O)N2CCCCCC2)CCCCC1	-23	-4%	7	7.1µM*	13%	-2%
CN(C)c1ccc(C2=NOC(CN3C(=O)c4ccccc4S3(=O)=O)C2)cc1 (stereo not given)	-24	?	5	16µM*	0%[38.3 µM]	-2%
CC(C)(C)c1nc2c(C#N)c(-c3ccc(Cl)cc3)ccn2n1	16	?	11	1%	36%[38.3 µM]	-2%
O=C(/C=C/c1ccccc1)c1ccccc1	20	-23%	nt	-13%	2%	-3%
O=[N+]([O-])c1ccc(CSc2ncnc3c2ncn3C2OC(CO)C(O)C2O)cc1 (stereo not given)	nt	nt	nt	-10%	9%	nt
COc1ccc(CNS(=O)(=O)c2ccc(OC)cc2)cc1	-12	-5%	3	-7%	10%[38.3 µM]	-1%
N#CCCn1c(=O)c(-c2cccs2)nc2cnc(N3CCNCC3)nc21	nt	?	nt	?	-6%	0%
CN1CCC[C@@H](CC2c3ccccc3Sc3ccccc32)C1	nt	-2%	18[20.6 µM]	8%[20.9 µM]	25%	4%[25.6 µM]
CC(C)C[C@@H](CC(=O)N[C@H](CC(=O)N[C@@H]1CCNC[C@H]1C(=O)N[C@H](CC(=O)N[C@@H](CCC(=O)O)CC(=O)O)Cc1ccccc1)C(C)C)NC(=O)[C@@H]1CNCC[C@H]1N	nt	-3%	nt	2%	18%	4%
NC1=C(O)C(=O)[C@H](c2c[nH]c3ccc(OCc4ccccc4)cc23)O1	nt	-7%	nt	-6%[13.5 µM]	0%	5%[11.4 µM]
Cc1cc(SCC(=O)N/N=C/c2ccc(O)c(O)c2O)c(C)cc1Br	35	10µM*	2	4.5µM*	27%[38.3 µM]	?
CCOc1ccc(NC(=S)/C(=C(\[O-])c2ccc(C)c([N+](=O)[O-])c2)[n+]2ccccc2)cc1	?	?	6	11µM*	45%[38.3 µM]	-6%
CC1=CC(c2ccc(Cl)cc2)n2nc(NS(=O)(=O)c3ccc(C)cc3)nc2N1 (stereo not given)	33	?	-9	?	17%[38.3 µM]	-4%
CCOC(=O)c1sc(=S)n(C)c1NC(=O)c1ccccc1Cl	23	28µM*	8	32µM*	6%	-1%
C[C@@H]1C=CCC(=O)OC[C@H](C)C(=O)OC[C@H]2O[C@H]1C=C[C@@H]2O	nt	nt	nt	1%[13.5 µM]	nt	nt
CCOc1ccc(NC2SC(=O)N(Cc3ccccc3)C2=O)cc1 (stereo not given)	nt	nt	-4	nt	nt	nt
CCc1ccccc1N1CSC2=C(C#N)C(c3cc(OC)c(OC)cc3OC)CC(=O)N2C1 (stereo not given)	11	7.9µM*	8	?	-23%[38.3 µM]	?
CCC(C)NC(=O)CSc1ccc(Cl)cc1 (stereo not given)	-13	-17%	nt	1%	-3%	-4%
Cc1nc(-n2ncc(C#N)c2N)c2c3c(sc2n1)CCC3	2	-19%	6	9%	-4%[38.3 µM]	6%
CC(=NCCCNC1CCCCC1)C1=C(O)CC(C)(C)CC1=O	-16	-4%	22	28µM*	38%[38.3 µM]	-2%
Cc1ccc(/C=C/C(=O)c2ccccc(=O)c2O)cc1C	-7	-27%	nt	?	-2%	-24%
